Data reported in PubChem BioAssay (NCI).
The panel holds about 83,000 compounds, 20% with a hit somewhere; the sample as a whole holds those more often.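 Growth was measured after 48 h exposure to one concentration of compound in 96-well plates. Values under 10 count as active.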 Activity calls are given as the source filed them.

How the values were obtained:
Assay in all cases: NCI-60 one-dose screen, 48 h (100 = growth as untreated, 0 = no growth, -100 = all killed)
Settings in all cases: 10 µM unless noted
NCI-H23 lung = test system: NCI-H23 lung
NCI-H226 lung = test system: NCI-H226 lung
NCI-H322M lung = test system: NCI-H322M lung
HOP-62 NSCLC = test system: HOP-62 NSCLC
NCI-H460 lung = test system: NCI-H460 lung
HOP-92 NSCLC = test system: HOP-92 NSCLC
NCI-H522 lung = test system: NCI-H522 lung
A549/ATCC NSCLC = test system: A549/ATCC NSCLC
786-0 renal = test system: 786-0 renal
COLO 205 colon = test system: COLO 205 colon

Measured: growth

Cc1ccc(-n2nc3c(c(C#N)c2=O)CC(c2ccccc2Cl)C([N+](=O)[O-])=C3O)cc1 (stereo not given)
inactive: NCI-H23 lung 101% | NCI-H226 lung 102% | NCI-H322M lung 101% | HOP-62 NSCLC 91% | NCI-H460 lung 99.3% | HOP-92 NSCLC 103% | NCI-H522 lung 89% | A549/ATCC NSCLC 95.4% | 786-0 renal 102% | COLO 205 colon 108%

CCOC(=O)c1ccc(N2NC(=O)/C(=C/c3ccc([N+](=O)[O-])o3)C2=O)cc1
inactive: NCI-H23 lung 108% | NCI-H226 lung 120% | NCI-H322M lung 99.8% | HOP-62 NSCLC 109% | NCI-H460 lung 111% | HOP-92 NSCLC 105% | NCI-H522 lung 60.7% | 786-0 renal 116% | COLO 205 colon 129%
active: A549/ATCC NSCLC -1.33%

CCOC(=O)c1c2c(n3ccc(NC(=O)OC(C)(C)C)cc13)C(=O)c1ncccc1C2=O
active: NCI-H23 lung -77.5% | NCI-H226 lung -63.7% | NCI-H322M lung -19.5% | HOP-62 NSCLC -76.8% | NCI-H460 lung -82.6% | HOP-92 NSCLC -10.3% | NCI-H522 lung -56.1% | A549/ATCC NSCLC -57.3% | 786-0 renal -49.3% | COLO 205 colon -54.6%

O=C1OC(c2nc3ccccc3s2)=C/C1=C\c1ccc(O)cc1
inactive: NCI-H23 lung 98.9% | NCI-H226 lung 99.5% | NCI-H322M lung 110% | HOP-62 NSCLC 91.8% | NCI-H460 lung 101% | HOP-92 NSCLC 87.9% | NCI-H522 lung 91.4% | A549/ATCC NSCLC 109% | 786-0 renal 107% | COLO 205 colon 102%

O=C(Nc1ccc(Cl)cc1)Nc1ccc(Cl)c(C(F)(F)F)c1
active: NCI-H23 lung -15.5% | NCI-H226 lung 2.69% | NCI-H460 lung 0.218% | HOP-92 NSCLC -14.8% | NCI-H522 lung 3.9% | COLO 205 colon -73.8%
inactive: NCI-H322M lung 17.1% | HOP-62 NSCLC 11.3% | A549/ATCC NSCLC 13.3% | 786-0 renal 15.1%

N#Cc1c(N)nc(NCCO)nc1-c1ccc(F)cc1
inactive: NCI-H23 lung 96.7% | NCI-H226 lung 77.1% | NCI-H322M lung 102% | HOP-62 NSCLC 93.3% | NCI-H460 lung 103% | HOP-92 NSCLC 75.9% | NCI-H522 lung 86.6% | A549/ATCC NSCLC 71.8% | 786-0 renal 97.1% | COLO 205 colon 92.5%

CCOC(CN=Cc1cc(C)c2[nH]c3ccccc3c2c1C)OCC
inactive: NCI-H23 lung 97.7% | NCI-H322M lung 113% | HOP-62 NSCLC 102% | NCI-H460 lung 83.1% | HOP-92 NSCLC 115% | NCI-H522 lung 113% | A549/ATCC NSCLC 102% | 786-0 renal 93.2% | COLO 205 colon 107%
active: NCI-H226 lung 6.9%

COc1cccc(C(=O)NCCCNc2cc(-c3cn(-c4ccccc4)nc3-c3cccc(OC)c3)ccn2)c1
inactive: NCI-H23 lung 45.4% | NCI-H226 lung 54.6% | NCI-H322M lung 99.6% | HOP-62 NSCLC 66% | NCI-H460 lung 48.8% | HOP-92 NSCLC 45.3% | NCI-H522 lung 46.1% | A549/ATCC NSCLC 29.9% | 786-0 renal 36.6% | COLO 205 colon 40%

Cc1nn(-c2ccccc2)c(Oc2ccc(Cl)cc2)c1/C=N\N=c1/sc2ccccc2n1C
inactive: NCI-H23 lung 88.9% | NCI-H226 lung 84.3% | NCI-H322M lung 83.8% | HOP-62 NSCLC 86.7% | NCI-H460 lung 85% | HOP-92 NSCLC 71.9% | NCI-H522 lung 68% | A549/ATCC NSCLC 86.1% | 786-0 renal 96.3% | COLO 205 colon 93%

CCCCCCCCCCCCCCCCCC1=NCCN1CCOC1=C(Cl)C(=O)c2ccccc2C1=O
inactive: NCI-H23 lung 79.4% | NCI-H226 lung 100% | NCI-H322M lung 80.5% | HOP-62 NSCLC 82.6% | NCI-H460 lung 98.3% | HOP-92 NSCLC 46.4% | NCI-H522 lung 13.8% | A549/ATCC NSCLC 95.3% | 786-0 renal 98.3% | COLO 205 colon 41.2%

CC/C=C\C/C=C\C[C@H](O)C/C=C1/C(=O)C=C[C@@H]1C/C=C\CCCC(=O)O
active: NCI-H522 lung -22.8% | 786-0 renal -38.7%
inactive: NCI-H23 lung 61.8% | NCI-H226 lung 59.6% | NCI-H322M lung 53.4% | HOP-62 NSCLC 62.8% | NCI-H460 lung 31.8% | HOP-92 NSCLC 87.3% | A549/ATCC NSCLC 57.3% | COLO 205 colon 27%

COc1cc(/C=C/C(=O)c2c(C)nc3ccccc3c2C)ccc1OCCCN1CCN(C(=O)c2ccco2)CC1
inactive: NCI-H23 lung 58.1% | NCI-H226 lung 63.2% | NCI-H322M lung 91.8% | HOP-62 NSCLC 91.5% | NCI-H460 lung 98.2% | HOP-92 NSCLC 70% | NCI-H522 lung 57.7% | A549/ATCC NSCLC 79% | 786-0 renal 85.9% | COLO 205 colon 99.1%

CCCCn1c(=O)c2c(nc(NCCc3ccc(O)c(O)c3)n2CCC)n(CCCC)c1=O
inactive: NCI-H23 lung 87.1% | NCI-H226 lung 87.7% | NCI-H322M lung 94.2% | HOP-62 NSCLC 96.8% | NCI-H460 lung 92.9% | HOP-92 NSCLC 69.8% | A549/ATCC NSCLC 76.9% | 786-0 renal 81.3% | COLO 205 colon 70.3%
active: NCI-H522 lung -0.778%

O=S(=O)(O)c1ccc(N/N=C/c2ccccc2Cl)cc1
inactive: NCI-H23 lung 108% | NCI-H226 lung 111% | NCI-H322M lung 108% | HOP-62 NSCLC 123% | NCI-H460 lung 109% | HOP-92 NSCLC 116% | NCI-H522 lung 96.9% | A549/ATCC NSCLC 99.5% | 786-0 renal 95.6% | COLO 205 colon 112%

COC(=O)[C@]12CC[C@@H](C)[C@H](C)[C@@H]1C1=CC[C@@H]3[C@@]4(C)C(C=O)=C[C@@](C)(COC(C)=O)[C@@H]4[C@H](O)C[C@@]3(C)[C@]1(C)CC2
inactive: NCI-H322M lung 28.3%
active: NCI-H23 lung -12.8% | NCI-H226 lung -25.2% | HOP-62 NSCLC 8.74% | NCI-H460 lung -64.6% | HOP-92 NSCLC -6.92% | NCI-H522 lung -35% | A549/ATCC NSCLC 1.47% | 786-0 renal -36.2% | COLO 205 colon -40.4%

CCc1ccccc1-n1c(N)c(C#N)c(-c2ccc(N(C)C)cc2)c(C#N)c1=O
inactive: NCI-H23 lung 96.2% | NCI-H226 lung 98.6% | NCI-H322M lung 86.3% | HOP-62 NSCLC 106% | NCI-H460 lung 96.4% | HOP-92 NSCLC 68.3% | NCI-H522 lung 93.7% | A549/ATCC NSCLC 98.9% | 786-0 renal 93.9% | COLO 205 colon 114%

COc1ccc(NC(=O)CSc2nnc(-c3cc(-c4ccccc4)nc4ccccc34)n2-c2ccccc2)cc1
inactive: NCI-H23 lung 92.1% | NCI-H226 lung 89.3% | NCI-H322M lung 94.6% | HOP-62 NSCLC 101% | NCI-H460 lung 102% | HOP-92 NSCLC 87.3% | NCI-H522 lung 80.1% | A549/ATCC NSCLC 92.4% | 786-0 renal 97.3% | COLO 205 colon 116%

COc1ccc(-c2cc(-c3cc(OC)ccc3OC)nc(SCC(=O)c3ccccc3)c2C#N)cc1
inactive: NCI-H23 lung 92.7% | NCI-H226 lung 84.4% | NCI-H322M lung 103% | HOP-62 NSCLC 89.9% | NCI-H460 lung 102% | HOP-92 NSCLC 92.3% | NCI-H522 lung 79% | A549/ATCC NSCLC 92.7% | 786-0 renal 109% | COLO 205 colon 97.8%

O=c1cc(C2NNC(=S)N2)c2ccc3ccccc3c2o1 (stereo not given)
inactive: NCI-H23 lung 91.6% | NCI-H226 lung 101% | NCI-H322M lung 101% | HOP-62 NSCLC 95.1% | NCI-H460 lung 98.6% | HOP-92 NSCLC 103% | NCI-H522 lung 87.1% | A549/ATCC NSCLC 108% | 786-0 renal 100% | COLO 205 colon 104%

CN1CCN(C(=O)c2c3c(n4ccccc24)C(=O)c2ncccc2C3=O)CC1
inactive: NCI-H23 lung 26.8% | NCI-H226 lung 69.5% | NCI-H322M lung 47.2% | HOP-62 NSCLC 27.3% | NCI-H460 lung 16.4% | HOP-92 NSCLC 85.4% | NCI-H522 lung 51.7% | A549/ATCC NSCLC 51.3% | 786-0 renal 56.3% | COLO 205 colon 78.2%

COc1ccc(-c2[nH]c(=S)n(C(CC3(C)NCC(=O)N3n3c(-c4ccccc4)cc(C)nc3=S)c3ccc(OC)cc3)c(=O)c2Br)cc1 (stereo not given)
inactive: NCI-H23 lung 70.8% | NCI-H226 lung 57.1% | NCI-H322M lung 82.2% | HOP-62 NSCLC 66.9% | NCI-H460 lung 73.1% | HOP-92 NSCLC 38.5% | NCI-H522 lung 42.4% | A549/ATCC NSCLC 72% | 786-0 renal 83.3% | COLO 205 colon 74.9%

COc1cc(-c2nn(-c3ccccc3)cc2-c2ccnc(NCCNS(=O)(=O)c3ccc(Cl)cc3)n2)ccc1Cl
inactive: NCI-H23 lung 47.4% | NCI-H226 lung 30.8% | NCI-H322M lung 68.8% | HOP-62 NSCLC 48% | NCI-H460 lung 19% | HOP-92 NSCLC 48.8% | NCI-H522 lung 42.2% | A549/ATCC NSCLC 13.3% | 786-0 renal 28.9% | COLO 205 colon 17.2%

N=C(N)c1ccc(-c2ccc(-c3cncc4ccccc34)s2)s1
active: NCI-H23 lung -53.2% | NCI-H226 lung -50.6% | NCI-H322M lung -90.9% | HOP-62 NSCLC -84.8% | NCI-H460 lung -78.6% | HOP-92 NSCLC -82.6% | NCI-H522 lung -69.6% | A549/ATCC NSCLC -85.8% | 786-0 renal -84.6% | COLO 205 colon -78.1%

O=C1/C(=C\c2c[nH]c3ccccc23)c2ccccc2N1c1c(Cl)cccc1Cl
inactive: NCI-H226 lung 14.7% | NCI-H322M lung 18.8% | HOP-62 NSCLC 19.6%
active: NCI-H23 lung -80.1% | NCI-H460 lung -89.5% | HOP-92 NSCLC -13.7% | NCI-H522 lung -57.9% | A549/ATCC NSCLC 0.113% | 786-0 renal -37.7% | COLO 205 colon -100%
